Assay results: PubChem BioAssay (NCI)
Compounds without any hit were thinned out: in the full panel of roughly 79,000, 15% have a hit. No stated cut-off is given here; in the data, active means growth inhibition above about 70%; inactive means the rest.

Legend:
[1] = NCI Yeast Anticancer Drug Screen. Data for the rad50 strain (AID 155);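 further: 0% = growth of vehicle-only cultures of the same strain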; settings: S. cerevisiae rad50 strain growth inhibition; at 50.0 µM; active compounds read high
Method in brief: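 Growth of the mutant yeast was measured after compound exposure and referenced to vehicle-treated cultures.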

[2] = NCI Yeast Anticancer Drug Screen. Data for the mec2-1 strain (AID 157); settings: S. cerevisiae mec2-1 strain, at 50.0 µM, active compounds read high
Method in brief: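 Compounds were applied to mec2-1 yeast cells. Their growth was then compared with that of vehicle-treated cultures to give growth inhibition.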

[3] = NCI Yeast Anticancer Drug Screen. Data for the sgs1 mgt1 strain (AID 161);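 further: 0% = growth of cultures given vehicle only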; settings: S. cerevisiae sgs1 mgt1 strain, at 50.0 µM, active compounds read high
Method in brief: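 Growth of a repair-deficient yeast mutant was monitored after compound treatment and expressed as inhibition relative to vehicle-treated cultures.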

[4] = NCI Yeast Anticancer Drug Screen. Data for the cln2 rad14 strain (AID 165);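 further: 0% = growth equal to vehicle treated cultures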; settings: S. cerevisiae cln2 rad14 strain, at 50.0 µM, active compounds read high
Method in brief: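 Strain: cln2 rad14 yeast, altered in cell cycle control and DNA damage repair. Read-out: growth inhibition vs vehicle.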

[5] = NCI Yeast Anticancer Drug Screen. Data for the bub3 strain (AID 167); settings: S. cerevisiae bub3 mutant strain, at 50.0 µM, active compounds read high
Method in brief: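 Whole-cell yeast assay. The mutant strain was incubated with compounds, and growth inhibition was determined by comparison with vehicle-treated cells.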

[6] = NCI Yeast Anticancer Drug Screen. Data for the mlh1 rad18 strain (AID 175); settings: S. cerevisiae mlh1 rad18 strain growth inhibition; at 50.0 µM; active compounds read high
Method in brief: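 A repair-deficient yeast strain is exposed to test compound, and growth is scored relative to vehicle-treated controls.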

Measured: growth inhibition

CC1CCC2(CC1)N=C1CCC(C)CC1C1(CCC(C)CC1)N2 (stereo not drawn)
inactive: [1] -22.4% | [2] 0.25% | [3] -32.9% | [4] -23.1% | [5] -13.2% | [6] -11.1%

CCOC(=O)CCC(NC(=O)c1ccc(Nc2nc3cc(C(F)(F)F)ccc3nc2-c2ccccc2)cc1)C(=O)OCC (stereo not drawn)
inactive: [1] 12.9% | [2] 2.7% | [3] 12.1% | [4] 3.9% | [5] -5.35% | [6] -37.1%

N#CC(=O)Nc1ccc(Cl)c(Cl)c1
inactive: [1] -18.6% | [2] -11.2% | [3] -14.6% | [4] -76.6% | [5] -2.15% | [6] 0.4%

CC(C)N1CCN(c2ccncc2S(=O)(=O)N2CCCCC2)CC1
inactive: [1] -14.1% | [2] -23.2% | [3] -12.3% | [4] -5.5% | [5] -21.9% | [6] -30.4%

COC(=O)[C@H]1[C@H]2C[C@@H]3c4[nH]c5ccccc5c4CCN3C[C@H]2C[C@@H](O)[C@@H]1OC(=O)c1cc(OC)c(OC)c(OC)c1
inactive: [1] 23.1% | [2] -1.35% | [3] 19.4% | [4] 8.75% | [5] 21% | [6] 20.9%

Brc1cc(Br)cc(-c2nnc(-c3cccc4ccccc34)o2)c1
inactive: [1] -14.1% | [2] -16.4% | [3] 0.25% | [4] 24.1% | [5] 10.2% | [6] -4.65%

Cc1cccc(NC(=S)NCCc2ccccn2)c1
inactive: [1] -6.85% | [2] -7.35% | [3] 17.9% | [4] -10.8% | [5] 12.7% | [6] 5.5%

CC(=O)N1OCCc2ccccc21
inactive: [1] 8.2% | [2] -0.15% | [3] -6.65% | [4] -37.5% | [5] -5.5% | [6] -1.45%

CCSC(SCC)[C@H](NC(C)=O)[C@@H](O)[C@H](O)[C@H](O)CO
inactive: [1] -6.8% | [2] -12.2% | [3] -8.85% | [4] 0.1% | [5] 2.85% | [6] -12.3%

c1cc2c3c(c1)CCC3CCC2 (stereo not drawn)
inactive: [1] -50.1% | [2] -48% | [3] -50.9% | [4] 12.8% | [5] -35% | [6] -4.85%

CC1(C)CC(O)CC(O)C1 (stereo not drawn)
inactive: [1] -4.3% | [2] -0.55% | [3] -0.2% | [4] 14.1% | [5] -0.15% | [6] -6.9%

CCCCCCCCCCCCCCCCCCNc1ccccc1
inactive: [1] -6.15% | [2] 9.15% | [3] 12.2% | [4] -29.8% | [5] 1.15% | [6] 16.2%

CC(C)COCC1COC2(OCC(C)(C)C2OC(=O)Nc2ccccc2)O1 (stereo not drawn)
inactive: [1] 5.55% | [2] -0.6% | [3] -12.4% | [4] -5.6% | [5] 5.95% | [6] 17.6%

COc1cc2c(cc1OC)NC(C)=CC(C)=N2
inactive: [1] -14.3% | [2] 5.1% | [3] 0.3% | [4] 25.2% | [5] 25.7% | [6] 15.9%

CN(C)c1nc(=Nc2ccc3c(c2)OCO3)ss1
inactive: [1] 30.5% | [2] 24.4% | [3] 54% | [4] 34.1% | [5] 16.9% | [6] 50.2%

O=C(/C=C\c1ccccc1)c1ccc(-c2ccc([N+](=O)[O-])cc2)cc1
inactive: [1] 10.4% | [2] 11.4% | [3] 9.05% | [4] -3.65% | [5] 4.8% | [6] 22.6%

CC(c1cccc2ccccc12)/[N+]([O-])=C/c1ccccc1 (stereo not drawn)
inactive: [1] -11.6% | [2] -27.9% | [3] -32.7% | [4] 2.1% | [5] -37.4% | [6] -11.7%

CC1OC(c2ccc(Cl)cc2)OC1C (stereo not drawn)
inactive: [1] 16.4% | [2] 20.9% | [3] 10.9% | [4] -31.6% | [5] -5.7% | [6] 10.7%

O=C(CCCc1ccccc1)OCC(=O)c1ccc(-c2ccccc2)cc1
inactive: [1] 19.4% | [2] 6.45% | [3] 11.2% | [4] 3.45% | [5] 12.8% | [6] 14.6%

O=C(O)c1ccc(OS(=O)(=O)c2ccccc2)cc1
inactive: [1] 26.5% | [2] 8.1% | [3] 39.7% | [4] 22.4% | [5] 46.9% | [6] 16.3%

CN(C)C(CO)(CO)CO
inactive: [1] 15.3% | [2] -7.5% | [3] 3% | [4] -0.75% | [5] 3.3% | [6] 2.3%

CN(C)c1ccc(/C=C/c2ccnc3ccc(Br)cc23)cc1
inactive: [1] 26.9% | [2] 14.9% | [3] 27.4% | [4] 14.9% | [5] 8.1% | [6] 9.35%

Cc1ccc(-n2nc(C)cc2C)nn1
inactive: [1] -3.55% | [2] 11.2% | [3] -9.75% | [4] -25.7% | [5] 26.6% | [6] -13.8%

CCOC(=O)C1=NN(c2ccc(C)cc2)C2=CC(C)=NN(C)C(=S)N21
inactive: [1] -18.1% | [2] -7.3% | [3] -21.8% | [4] -13.6% | [5] 7.1% | [6] -49.3%

Cc1nnc2ncccn12
inactive: [1] 31.1% | [2] -10.3% | [3] 8.4% | [4] -0.1% | [5] 0.55% | [6] -42.2%

CCOCNC(=O)Nc1ccccc1
inactive: [1] -5.4% | [2] -15.6% | [3] 7% | [4] -37.5% | [5] 0.35% | [6] 3.9%

O=C(O)CCC(C(=O)O)N(Cc1ccccc1)Cc1ccccc1 (stereo not drawn)
inactive: [1] 11.4% | [2] -0.4% | [3] -1.45% | [4] 1% | [5] 7.75% | [6] 5.9%

O=C(O)CSc1n[nH]c(-c2ccccc2O)n1
inactive: [1] -1.1% | [2] 2.5% | [3] 17.8% | [4] 17.5% | [5] 9.6% | [6] 7.25%

[O-][N+](O)=C1c2ccccc2-c2ccccc21
inactive: [1] 7.4% | [2] 2.95% | [3] 0.65% | [4] -21.4% | [5] 3.75% | [6] 11.1%

CC(C)(C)[Si](C)(C)OCC1CCC(n2cnc3c(=O)[nH]cnc32)O1 (stereo not drawn)
inactive: [1] 14.7% | [2] -6.75% | [3] 7.6% | [4] -4.1% | [5] 12.8% | [6] -7.25%

N=C(N)SCCCN
inactive: [1] -1.7% | [2] -14.7% | [3] -3.6% | [4] 2.95% | [5] -36% | [6] 29.1%

O=[N+]([O-])c1ccc(N/N=C/CCCCl)c([N+](=O)[O-])c1
inactive: [1] 6.6% | [2] -17.3% | [3] 13.2% | [4] 12.4% | [5] 11.1% | [6] 9.05%

O=C1OC(C2OC(=O)C(=O)C2C(=O)c2cccc([N+](=O)[O-])c2)C(C(=O)c2cccc([N+](=O)[O-])c2)C1=O (stereo not drawn)
inactive: [1] 0.5% | [2] 40.9% | [3] 13.3% | [4] -33.6% | [5] -36.5% | [6] 29.6%

CO/C(N)=C(\C#N)N=Cc1cccs1
inactive: [1] 3.95% | [2] 4.6% | [3] 11.4% | [4] 5.1% | [5] -8.4% | [6] 9.9%

COc1ccc(OC)c(C(c2cc(OC)ccc2OC)C(Cl)(Cl)Cl)c1
inactive: [1] 0.45% | [2] -13.2% | [3] -5.3% | [4] -6.45% | [5] -6% | [6] 14.6%

CSc1nc(=S)c2[nH]c(Cl)nc2[nH]1
inactive: [1] -1.8% | [2] 0.4% | [3] -6.9% | [4] -15.2% | [5] 16.4% | [6] 0.25%

O=C1Nc2ccccc2/C1=N/N1C(=O)CSC1=S
inactive: [1] 28.6% | [2] 15% | [3] 32.5% | [4] 7.2% | [5] 15.6% | [6] 29.1%

N#Cc1ccc(OCCCCOc2ccc([N+](=O)[O-])cc2Cl)cc1
inactive: [1] 5.75% | [2] -10.7% | [3] -19.4% | [4] -3.8% | [5] 4.65% | [6] 20%
